aSyn UTR act: Activators via SNCA 5'UTR binding, MLPCN; alpha-synuclein 5'UTR reporter, activators screen; activity score, % (tested at 7.5 µM), hits read low; 300,000 compounds, 7.1% hits; AID 1814, 2009; in the data active = activity score below about -60%
Numbers stand for hits; . = inactive. The list is a sample of the results.

SMILES	aSyn UTR act
Cc1ccc(NC(=O)OC(C)CNC(=O)Oc2cccc(C)c2)cc1 (stereo unspecified)	-93
CCOc1cccc(/C=C2\NC(=S)N(c3ccccc3)C2=O)c1O	-148
Cc1cccc(OCC(=O)Nc2ccc(NC(=O)c3ccco3)cc2)c1	-67
O=c1c2ccccc2sn1-c1ccccc1	-115
CCCCc1ccc(NC(=O)CC(C)(C)C)cc1	-159
Nc1cccc2c1C(=O)N(C(=O)/C=C/c1cccc(Br)c1)C2=O	-160
Oc1sc(C=Nc2ccccc2)c2ccccc12	-254
COc1ccc(C(=O)Nc2nc(C)c(C)s2)cc1OC	-142
O=C(Nc1ccc2c(c1)OCCO2)N1CCOCC1	-80
COc1ccc(NC(=O)c2sccc2C)cn1	-115
COc1cccc2cc(C(=O)Nc3ccccc3C)/c(=N/O)oc12	-114
CN1CCN(C(=O)c2ccc(-c3cccs3)s2)CC1	-97.8
CC(=O)c1ccc(OCc2cc(C(=O)NC(C)CCn3cccn3)no2)cc1 (stereo unspecified)	-164.3
CCN1C(=O)S/C(=C\c2ccc(N3CCOCC3)cc2C)C1=O	-147.7
CC1CCC(NC(=O)CCNS(=O)(=O)c2ccccc2)CC1 (stereo unspecified)	-62
COc1ccccc1NC(=O)CSc1nnc(-c2ccccn2)o1	-66
COc1ccc(C(=O)Nc2nnc(-c3ccccc3)s2)cc1	-189
COc1ccc(CC(=O)N(C)Cc2ccc(Cl)cc2)cc1S(=O)(=O)N1CCOCC1	-115.2
N#C/C(=C\c1ccc(N2CCCC2)c([N+](=O)[O-])c1)c1nc2ccccc2[nH]1	-79.6
O=C(O)CSc1nc2sc3c(c2c(=O)n1Cc1ccccc1)CCCCC3	-230
Cc1ccc(NC2Nc3cc(C)nn3S2)c(C)c1 (stereo unspecified)	-138.3
Cc1cc(/C=C2/C(=N)N3C(c4ccccc4)=CSC3=NC2=O)c(C)n1-c1ccccc1	-81
Cc1ccccc1NCC(=O)N/N=C/C(Br)=C/c1ccccc1	-66
O=C(c1ccc(-n2cccn2)cc1)N1CCc2ccccc2C1	-63
CCN1CCN(c2cc(C)c3cc(NC(=O)c4cccs4)ccc3n2)CC1	-109
SMILES	aSyn UTR act
CC1=C/C(=C\C=C(C#N)C#N)N(C)c2ccccc21	-102
COc1ccc(C(=O)Nc2cc3c(oc2=O)CCCC3=O)cc1	-68.6
COc1ccc(C(=O)NCCc2c[nH]c3ccccc23)cc1	-184
COc1cccc(Nc2nc(-c3cccnc3)cs2)c1	-173
Cc1cnc(NC(=O)CC2CCCC2)s1	-130.7
COCCn1cnnc1SCC(=O)Nc1ccccc1C(=O)Nc1ccc2c(c1)OCO2	-69.9
CCOC(=O)c1sc(NC(=S)NC(=O)c2ccccc2)nc1C	-216
Cc1ccsc1C(=O)NCCc1c[nH]c2ccccc12	-123
O=C(Nc1cccc(-c2nc3ccccc3s2)c1)c1cccs1	-63
Cc1ccc(NC(=S)Nc2ccccn2)c(C)c1	-147
CC(/C=C1\SC(=Nc2cccnc2)NC1=O)=C\c1ccccc1	-113
O=[N+]([O-])c1cc([N+](=O)[O-])c2c(=Nc3ccccc3)n(-c3ccccc3)n(O)c2c1	-77.5
COc1ccc2oc(-c3ccc(C)c(NC(=O)c4ccc(N5CCOCC5)c([N+](=O)[O-])c4)c3)nc2c1	-95
S=c1sc2c(Cl)ncnc2n1-c1ccccc1	.
CCOc1ccc(OCc2cccc(C(=O)Nc3ccc(CN4CCCCC4)cc3)c2)cc1	.
CCCOc1ccc(C(=O)NNC(=S)NC(=O)CC)cc1	.
NNc1nc2c(F)cccc2s1	-280.7
O=C1NC(=S)N/C1=C\C=C\c1ccccc1	-104
O=C(O)COn1c(-c2ccccc2)nc2ccc([N+](=O)[O-])cc21	-165
CC1(C)CNC(=O)c2sc(NC(=O)c3ccccc3)nc2C1	-155
O=C(NC12CC3CC(CC(C3)C1)C2)c1ccc(-c2ccc(Br)cc2)o1	-246
CC(=O)Nc1cc[n+](C(C)C(=O)c2ccc(Cl)cc2)cc1 (stereo unspecified)	.
Oc1c(N=NC(=S)Nc2ccccc2F)c2ccccc2n1Cc1ccccc1	.
O=C(Nc1cccc(F)c1)Nc1cccc(Cl)c1	-84.3
COc1ccccc1N1CCN(Cc2ccc(O)c3ncccc23)CC1	.
SMILES	aSyn UTR act
COc1ccc(-c2noc(-c3ccc(Cl)cc3[N+](=O)[O-])n2)cc1OC	-118
Cc1ccc(-c2nc3ccccc3o2)cc1NC(=S)NC(=O)c1cccs1	-75
CC(C)c1ccc(OCC(=O)N2CCCCCC2)c(Br)c1	-132
CCCN1CCC(=NNc2ccc(S(=O)(=O)N(CC)CC)cc2[N+](=O)[O-])CC1	.
NC(=O)COc1ccc(-c2noc(COc3ccccc3[N+](=O)[O-])n2)cc1	-83.8
CC(=O)N1N=C(c2ccc(C)o2)CC1c1ccc(Br)cc1 (stereo unspecified)	-198.9
COc1ccc(NC(=O)c2cccc3ccccc23)cc1	-96
Cc1ccc(C(=O)NCCc2ccncc2)cc1	-114
[O-][n+]1onc2c3cc(-c4ccccc4)nnc3ccc21	-100
CCNC(=S)/N=C(\N)Nc1nc(C)c2cc(C)ccc2n1	-207
c1ccc2c(c1)oc1c(NCC3CCCO3)ncnc12 (stereo unspecified)	-178
CCC(=O)Nc1ccc(/C=C(\C(C)=O)C(=O)c2ccccc2)cc1	-77
O=C(/C=C\c1ccco1)NC(=S)Nc1ccccc1O	-74
Cc1ccc(NC(=O)CNCc2cccs2)cc1Br	-85
O=c1[nH]c(-c2ccco2)nc2sc3c(c12)CCCC3	-125
O=C(Nc1nc2ccccc2[nH]1)c1ccc(F)c(S(=O)(=O)N2CCOCC2)c1	-99
Cc1cccc(/C(N)=N/OC(=O)C23CC4CC(CC(C4)C2)C3)c1	-114
Oc1cccc(/C=N/N2CCN(c3ccccn3)CC2)c1	-76
O=C(c1cc2ccccc2oc1=O)N1CCOCC1	-124
Cc1ccc(OCCn2nc3ccccc3n2)c(C)c1	-90
O=C1Nc2ccc3sc4ccccc4c3c2C1=O	-69
CN1CCN(c2nc(Nc3cccc(C(F)(F)F)c3)nc(N3CCOCC3)n2)CC1	-69
O=C(c1ccccc1)c1nnc(-c2ccccc2F)o1	-104
O=[N+]([O-])c1ccc(NCc2ccccc2)nc1	-67
CCCCCCCCCn1c2c(c(=N)c3c1CCC3)CCC2	.
SMILES	aSyn UTR act
CSc1ccccc1OCc1cc(C(=O)N(C)Cc2nonc2C)no1	-119.2
Cc1cc2sc3ccccc3c(=O)c2c(C)c1O	-96
CC(C)(C)c1nnc2sc(SCC(=O)c3ccc4c(c3)OCCO4)nn2c1=O	-156
CC(C)c1ccc2[nH]c(O)c(N=NC(=O)c3ccc(CSc4nncn4C)cc3)c2c1	-72
NC(=Nc1ccccc1)NC(=O)c1nc(Cl)c(N)nc1N	-126
Cc1occc1C(=O)N/N=C/C(Br)=C/c1ccccc1	-219
CC1CCc2nc(NC(=O)Nc3ccc4c(c3)OCO4)sc2C1 (stereo unspecified)	-123.0
COc1ccccc1N(CC(=O)N/N=C/c1c(O)ccc2ccccc12)S(C)(=O)=O	.
CC1(C)CC(=O)c2sc(NC(=O)c3ccccc3)nc2C1	-78
Fc1ccccc1OCCSc1ncnc2nc[nH]c12	-100
CCOC(=O)c1c2c(n(C)c1COC)C(=O)C(=O)c1ccc(Br)cc1-2	.
O=C(Nc1ccccc1F)c1ccc([N+](=O)[O-])s1	-115.2
CC(/C=N/N1CCN(c2ccccc2)CC1)=C\c1ccco1	-101
S=C1c2ccccc2CN1c1ccccc1	-64
COc1ccc(C)cc1NC(=O)Nc1ccc(C(=O)N2CCCC2)cc1	-64
CCN(CC)C(=S)SSC(=S)N(CC)CC	.
